High-throughput results: PubChem BioAssay, several laboratories
Hits are enriched below; roughly 5.2% of the tested compounds scored in any of these assays.
Vif inh: HIV Vif inhibition; HEK293T cells, Vif self-association by quenched fluorescence, imaging, 24 h; inhibition, % at 7.49 µM; hit rate 0.35% among 340,000; AID 602346; in the data active means inhibition above about 50%, passing the limit was not always enough; inconclusive means no clear call, values can overlap the other calls; inactive means below about 31%
SMARCA2 act: SMARCA2 function activation, primary screen; MG213 cells, MMTV-luciferase reporter, dexamethasone, overnight; activation, % at 9.1 µM; hit rate 1% among 370,000; AID 652017; in the data active means activation above about 7.8%
NadD block: NadD (S. aureus) enzyme inhibition | purified NadD enzyme, colorimetric absorbance read-out | inhibition, % at 20 µM | hit rate 0.78% among 360,000 | AID 602399; in the data active means inhibition above about 26%
esBAF inh: SWI/SNF esBAF complex inhibition; mouse ES cells, Bmi1-luciferase knock-in reporter, 24 h; 100% = twice the neutral-well signal; reporter increase, % at 12.5 µM; hit rate 2% among 350,000; AID 602393; in the data active means activation above about 40%; inconclusive means no clear call, values can overlap the other calls;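 further: a rise in the Bmi1 reporter signal indicates esBAF inhibition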
NR3A LBD binder: modulators (binders) of human NR3A ligand-binding domain. NR3A LBD differential scanning fluorimetry, Tm shift; 0% = protein alone, 100% = glycine-bound protein. Tm shift relative to glycine control, % at 25 µM. hit rate 2.5% among 340,000. AID 1259313;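 active means melting temperature shift of at least 10% of the positive control shift, at one fixed dose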
SKN-1 inh: C. elegans SKN-1 inhibition | C. elegans VP596 Pgst-4::GFP/RFP ratio, acrylamide-induced, 24 h | inhibition, % at 21.8 µM | hit rate 0.49% among 360,000 | AID 624304;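 active means interference check ratio from 0.5 to 1.5 plus GFP to RFP signal ratio inhibition reaching or exceeding a fixed threshold, cut at about 30% in these data, passing the limit was not always enough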
Numbers stand for hits; . = inactive; ? = inconclusive; / = not tested or not shown.

SMILES | Vif inh | SMARCA2 act | NadD block | esBAF inh | NR3A LBD binder | SKN-1 inh
CCCN1[C@@H]2c3ccc(-c4ccccc4)c(=O)n3C[C@@H]2[C@@H](CO)[C@@H]1C(=O)NCCCN1CCOCC1 | / | / | / | . | / | /
O=C(Cc1cccs1)Nc1ccc(-c2nnc(-c3ccccc3)o2)cc1 | . | . | . | . | 28 | .
Cn1cc(C2CC(c3ccccc3)=NN2C(=O)c2ccccc2)c2ccccc21 (stereo unspecified) | . | . | . | / | . | .
CCCCOC(=O)Nc1ccc(C(C)C)cc1 | . | . | . | 75 | . | 33
Cc1noc(C)c1NC(=O)Nc1ccc2c(c1)C(=O)N([C@@H](C)CO)C[C@@H](C)[C@H](CN(C)CC1CCCCC1)OCCCC[C@@H](C)O2 | / | / | / | . | / | /
CCC1(C)Cc2c(sc3nc(SC)n(Cc4ccccc4)c(=O)c23)CO1 (stereo unspecified) | . | . | . | 59 | . | .
O=C(C[C@@H]1C[C@H]2c3cc(NC(=O)Cc4ccncc4)ccc3O[C@H]2[C@H](CO)O1)NCc1ccccn1 | / | / | / | . | / | /
COc1ccc(O)c(/C=N/NC(=S)NCCc2ccccc2)c1 | . | . | . | . | 36 | .
COc1cc(NS(=O)(=O)c2ccc(Nc3nc(-c4ccccc4)cs3)cc2)nc(OC)n1 | . | . | . | / | 26.7 | .
CN1C(=O)N(c2cccc3ccccc23)C(n2cncn2)C1(C)C (stereo unspecified) | . | . | . | . | . | .
CN(C)S(=O)(=O)c1ccc(C(=O)Nc2nnc(SCc3cccc4ccccc34)s2)cc1 | . | . | . | / | 26 | .
CCC(=O)C1CCCN(C(=O)CCc2nnc(-c3ccc4c(c3)OCO4)o2)C1 (stereo unspecified) | . | . | . | . | . | .
N/C(=N\OC(=O)c1ccc(F)cc1)c1ccc(Br)cc1 | . | . | . | 56.2 | . | .
CCOC(=O)c1sc(NC(=O)c2ccc(Cl)s2)cc1C | . | . | . | 62 | 18 | .
CN(C)c1cccc(C(=O)NC2CCCCCC2)c1 | / | . | . | 44 | . | .
C#CCOCCOCCOCCNc1nc(N2CCN(C(=O)CCCCCCCCCCNC(=O)Cn3cc(C[C@@H](C)O)nn3)CC2)nc(N2CCN(C(=O)CCCCCCCCCCNC(=O)[C@H](CCCCN)n3cc(C[C@@H](C)CC)nn3)CC2)n1 | . | / | 43.9 | . | 12.6 | .
Cc1cc(NC(=S)NC(=O)C2CC2)ccc1Br | . | . | . | 64 | . | .
COc1cc(S(=O)(=O)Nc2ccc(C)cc2)ccc1N=Cc1c(C)[nH]n(-c2ccccc2)c1=O | . | . | . | / | 26 | .
C[C@@H]1CCCCO[C@H](CN(C)Cc2ccncc2)[C@H](C)CN([C@H](C)CO)C(=O)c2cc(NC(=O)Nc3ccc4c(c3)OCO4)ccc2O1 | / | / | / | . | / | /
C[C@@H]1CCCCO[C@H](CN(C)Cc2ccncc2)[C@H](C)CN([C@H](C)CO)C(=O)c2cc(NS(=O)(=O)c3ccc(F)cc3)ccc2O1 | / | / | / | . | / | /
O=C(Nc1ccc(N2CCOCC2)c(Cl)c1)c1ccc(Br)o1 | / | . | . | 60 | . | .
CC(=O)c1ccc2oc3ccccc3c(=O)c2c1 | . | . | . | 44 | . | .
Cc1cccc(-c2cc3nc4c(c(N5CCOCC5)n3n2)CCCC4)c1 | / | . | . | . | . | .
C/C=C/c1ccc2c(c1)O[C@@H](CN(C)C(=O)NC(C)C)[C@@H](C)CN([C@H](C)CO)S2(=O)=O | / | / | / | . | / | /
COc1ccc(-c2nc3ccccc3n2Cc2ccccc2)cc1 | . | . | . | . | . | .
SMILES | Vif inh | SMARCA2 act | NadD block | esBAF inh | NR3A LBD binder | SKN-1 inh
O=C(C[C@H]1C[C@@H]2c3cc(NC(=O)Cc4ccncc4)ccc3O[C@@H]2[C@H](CO)O1)NCC1CC1 | / | / | / | . | / | /
COCCCNC(=O)CCn1c(=O)c2ccccc2n(CC(=O)NCCC2=CCCCC2)c1=O | . | . | . | . | . | .
COc1cc(C(C)=O)ccc1OCc1cc(C(=O)N(C)CCC2CCCCO2)no1 (stereo unspecified) | . | . | . | 50.9 | . | .
CN1C[C@H](O)COC[C@@H]2O[C@H](CC(=O)NC3CCCC3)CC[C@H]21 | / | / | / | . | / | /
COc1cccc(Nc2nc(-c3ccccc3O)nc3ccccc23)c1 | . | . | . | . | 31.7 | .
COc1ccc(-n2nc(C(=O)NCC(=O)N3CCN(c4ccccn4)CC3)c3ccccc3c2=O)cc1OC | . | . | . | / | . | .
C[C@@H]1CN([C@H](C)CO)C(=O)c2cc(NC(=O)C3CC3)ccc2O[C@H]1CN(C)S(C)(=O)=O | / | / | / | . | / | /
Clc1cc(NCc2cccs2)ccc1N1CCOCC1 | . | . | . | / | . | 39
CC(C)N(C(=O)CSc1ncnc2sc(-c3ccccc3)cc12)C(C)C | . | . | . | 59 | . | .
C[C@H]1CN([C@@H](C)CO)C(=O)c2cc(N(C)C)ccc2O[C@@H]1CN(C)S(=O)(=O)c1cn(C)cn1 | / | / | / | . | / | /
Cc1ccc2oc(-c3ccc(NC(=O)c4ccncc4)cc3O)nc2c1 | . | . | . | / | 33 | .
CCC(=O)N[C@@H]1C=C[C@H](CC(=O)NCc2cc(F)cc(F)c2)O[C@@H]1CO | / | / | / | . | / | /
Cc1ccc(NCCC(=O)c2ccccc2)cc1Cl | . | . | . | 60 | . | .
N#Cc1ccccc1OCC(=O)NC(=O)NCc1ccccc1 | . | . | . | / | . | .
NNc1nc2ccc(Cl)cc2s1 | . | . | . | / | . | .
COc1ccc(NC(=O)/C=C/c2cc(Br)ccc2OC)cc1 | . | . | . | . | 14.9 | .
Cc1nnc(SCc2cccc3ccccc23)s1 | . | . | . | 64 | . | .
O=S(=O)(NCc1cccs1)c1ccc(Br)cc1 | / | . | . | / | . | .
O=C(CCn1c(=O)c2ccccc2n(CC(=O)NCCC2=CCCCC2)c1=O)NCc1ccco1 | . | . | . | / | . | 35
C[C@@H]1CN([C@H](C)CO)C(=O)c2cc(NC(=O)Cc3ccccc3)ccc2O[C@@H](C)CCCCO[C@@H]1CN(C)CC1CCCCC1 | / | / | / | . | / | /
Cc1cc(NS(=O)(=O)c2ccc(NC(=O)c3oc4ccccc4c3C)cc2)no1 | . | . | . | . | 14 | .
C[C@@H]1CN([C@@H](C)CO)C(=O)c2cc(NC(=O)Nc3ccc4c(c3)OCO4)ccc2O[C@H]1CN(C)Cc1ccc(Cl)c(Cl)c1 | / | / | / | . | / | /
COc1cc(NC(=O)c2ccco2)c(C(=O)OCC(=O)c2c[nH]c3ccccc23)cc1OC | . | . | . | / | 14 | .
CC(C)(C)[S@](=O)N1Cc2cc(C(=O)NCc3ccccc3F)nc(-c3cccc(-c4cccnc4)c3)c2[C@@H]1CCO | / | / | / | . | / | /
C=CCn1c(O)c(/C=C2\C=NN=C2c2ccccc2)sc1=S | . | . | . | / | 12 | .
CCCCN1C(=O)/C(=C2\SC(N3CCCCC3)=NC2=O)c2ccccc21 | . | . | . | 51 | . | .
COc1ccc(NC(=O)c2sc3ncnc(N4CCN(c5ccccn5)CC4)c3c2C)cc1Cl | . | . | . | . | . | .
O=C(NC(=S)NNC(=O)c1cc2ccccc2cc1O)c1ccco1 | . | . | . | / | 11 | .
O=C(NC1CC1)c1cc2cc3ccccc3nc2s1 | . | . | . | 70 | . | .
